Reference: PubChem BioAssay (NCATS)
Results filed as inconclusive are left out. A call without a number means that no potency is given here. Values without a mark were called inactive. Active and inactive are the calls of the source. Calls follow the shape of the dose curve; as a rule, active = well fitted inhibition curve with a large enough effect; inconclusive = small, poorly fitted or top-dose-only effect; inactive = no such curve, though single readings can be large or run the other way. Where a SMILES comes first, the peptide text is derived from it. [ ]: non-standard residue; d: D form. The star is where a group is joined. Benzoyl(4-tBu) = CC(C)(C)c1ccc(C(=O)*)cc1; Lys(Et2) = CCN(CC)CCCC[C@H](N)C(=O)O

assay: Primary qHTS for inhibitors of nuclear receptor binding SET domain protein 2 (NSD2) in an RCH-ACV wild type WT cells (2C) (AID 1645877); conditions: RCH-ACV (leukaemia line) NSD2 WT (2C) viability, CellTiter-Glo, 72 h; series mostly up to 44.9 µM; also: nearly all actives have a fitted effect of over 70% in size
Potency is read from the fitted curve at half-maximal effect.

Compound	Potency	activity change, negative = cell killing
CC[C@@]1(O)C(=O)OCc2c1cc1n(c2=O)Cc2c-1nc1ccccc1c2CCNC(C)C	0.0026 µM (active)	
COc1ccc2[nH]c3c(c2c1)CCN[C@]31CS[C@@H]2c3c(OC(C)=O)c(C)c4c(c3[C@H](COC1=O)N1[C@@H]2[C@H]2c3c(cc(C)c(OC)c3O)C[C@@H]([C@@H]1O)N2C)OCO4	0.0017 µM (active)	
CCC(C)CNCC(=O)N1CCc2sccc2C1c1cccc(C)n1 (stereo not given)	inactive	
CS(=O)(=O)c1ccc(-c2cnc(NCc3ccco3)n3cnnc23)cc1	inactive	
O=c1c(-c2ccc(O)cc2)coc2c([C@@H]3O[C@H](CO)[C@@H](O)[C@H](O)[C@H]3O)c(O)ccc12	inactive	
CCC(=O)O[C@]1(C(=O)CO)CC[C@H]2[C@@H]3CCC4=CC(=O)CC[C@]4(C)[C@H]3CC[C@@]21C	inactive	
O=S(=O)(Nc1ccc(-c2cccnc2)c2cccnc12)c1cccc(C(F)(F)F)c1	7.42 µM (active)	
O=C(O)c1ccccc1-c1ccc(/C=c2\sc3nc4cc(Br)cnc4n3c2=O)o1	inactive	
O=c1[nH]nc2c3c(cccc13)NC(CN1Cc3ccccc3C1)=N2	18.6 µM (active)	
O=C([O-])C[O-].[Pt+2]	inactive	
N=C1S/C(=C\c2ccc(-c3ccc4c(c3)C(=O)NC4=O)o2)C(=O)N1c1ccc(Br)cc1	inactive	
CN1[C@@H]2CCC[C@H]1CC(NC(=O)c1nn(C)c3ccccc13)C2 (stereo not given in full)	inactive	
CCN(CC)CCCC[C@H](NC(=O)[C@H](CC(C)C)NC(=O)[C@H](C)NC(=O)[C@H](Cc1ccccc1)NC(=O)c1ccc(C(C)(C)C)cc1)C(=O)N[C@@H](CO)C(=O)OC ({Benzoyl(4-tBu)}-FAL[Lys(Et2)]S-OMe)	inactive	
CO[C@H]1/C=C/O[C@@]2(C)Oc3c(C)c(O)c4c(O)c(c5c(nc6cc(C)ccn65)c4c3C2=O)NC(=O)/C(C)=C\C=C\[C@H](C)[C@H](O)[C@@H](C)[C@@H](O)[C@@H](C)[C@H](OC(C)=O)[C@@H]1C	23.5 µM (active)	
COC(=O)[C@H]1[C@@H](O)[C@@]2(O)c3c(OC)cc(O[C@@H]4O[C@@H]([C@@H](O)CO)CO[C@H]4OC)cc3O[C@@]2(c2ccc(OC)cc2)[C@@H]1c1ccccc1	2.95 µM (active)	
COc1nc(N)nc2c1ncn2C1OC(CO)C(O)C1O (stereo not given)	4.68 µM (active)	
O=C(CCCCCCC(=O)N/N=C/c1ccc(N(c2ccccc2)c2ccccc2)cc1)NO	1.48 µM (active)	
O=C(O)CCNc1cc(N2CCc3ccccc3CC2)nc(-c2cccnc2)n1	inactive	

Compound	Potency	activity change, negative = cell killing
Cc1cc(-c2cnn3c(NCC4CC(C)(O)C4)cc(Oc4cccnc4)nc23)ccc1C(=O)NC1CC1 (stereo not given)	0.132 µM (active)	
CC(C)n1c(=O)cc(N[C@@H](C)c2ccccc2)[nH]c1=O	inactive	
O=C(O)C[C@H]1CCc2c1[nH]c1ccc(OCc3ccc(C4CCCC4)c(C(F)(F)F)c3)cc21	inactive	
Cn1cc(/C=C/C(=O)c2cccc(F)c2)cc1/C=C/C(=O)NO	18.6 µM (active)	
Nc1nccc(-c2c(-c3ccc(F)cc3)ncn2C2CCN(Cc3ccon3)CC2)n1	7.42 µM (active)	
CC1(C)S[C@H]2[C@H](NC(=O)[C@@H](N)c3ccc(O)cc3)C(=O)N2[C@H]1C(=O)O	inactive	
CC(C)(NS(=O)(=O)c1ccc2c(Cl)cnc(N=C(N)N)c2c1)C(=O)O	inactive	
CN1CCN(C(=O)[C@H]2[C@@H](C(=O)O)[C@H]3CC[C@@H]2O3)CC1		4.4% [at 9.23 µM]
CC(=O)N1CCN(c2ccc(NC(=O)Cc3cnc(-c4ccnc(F)c4)c(C)c3)nc2)CC1	inactive	
O=C(O)CCCCN(CCc1ccccc1OCc1ccc(CCc2ccccc2)cc1)Cc1ccc(C(=O)O)cc1	inactive	
CC(=O)N[C@H]1[C@H](O[C@@H]2c3ccc(c(Cl)c3)Oc3cc4cc(c3O[C@@H]3O[C@H](CO)[C@@H](O)[C@H](O)[C@H]3NC(=O)CCCCCCCC(C)C)Oc3ccc(cc3Cl)C[C@H]3NC(=O)[C@H](N)c5ccc(O)c(c5)Oc5cc(O)cc(c5)[C@H](NC3=O)C(=O)N[C@H]4C(=O)N[C@H]3C(=O)N[C@@H]2C(=O)N[C@@H](C(=O)O)c2cc(O)cc(O[C@H]4O[C@H](CO)[C@@H](O)[C@H](O)[C@@H]4O)c2-c2cc3ccc2O)O[C@H](CO)[C@@H](O)[C@@H]1O	inactive	
O=C(Nc1cccc(C(F)(F)F)c1)c1cccc2cc(Oc3cc(CO)ncn3)ccc12	inactive	
NC1=N[C@@]2(c3cc(NC(=O)c4ccc(F)cn4)ccc3F)COC[C@H]2CS1	inactive	
C[C@@H]1CC(=O)Nc2cccc(-c3ccc4c(c3)c(-c3cnn(C)c3)nn4C)c2N1	0.662 µM (active)	
C=C1C[C@H]2C=Nc3cc(OCCCOc4cc5c(cc4OC)C(=O)N4CC(=C)C[C@H]4C=N5)c(OC)cc3C(=O)N2C1	inactive	
CC(C)(O)CC[C@@H](O)[C@](C)(O)[C@H]1CC[C@@]2(O)C3=CC(=O)[C@@H]4C[C@@H](O)[C@@H](O)C[C@]4(C)[C@H]3CC[C@]12C	inactive	
Cc1c(-c2c(-c3ccc(F)o3)sc3ncnc(O[C@@H](Cc4ccccc4OCc4ccnn4CC(F)(F)F)C(=O)O)c23)ccc(OCCN2CCN(C)CC2)c1Cl	0.166 µM (active)	
